The whole screen tested about 1,900 compounds, of which about 40 (2%) showed an effect of 50% or more. The entries come from a sample that favours strong results as a whole. Residues, ends and D or L forms follow the SMILES beside them.

Sequence of human SGLT1 (hSGLT1) (P13866 whole entry, looked up): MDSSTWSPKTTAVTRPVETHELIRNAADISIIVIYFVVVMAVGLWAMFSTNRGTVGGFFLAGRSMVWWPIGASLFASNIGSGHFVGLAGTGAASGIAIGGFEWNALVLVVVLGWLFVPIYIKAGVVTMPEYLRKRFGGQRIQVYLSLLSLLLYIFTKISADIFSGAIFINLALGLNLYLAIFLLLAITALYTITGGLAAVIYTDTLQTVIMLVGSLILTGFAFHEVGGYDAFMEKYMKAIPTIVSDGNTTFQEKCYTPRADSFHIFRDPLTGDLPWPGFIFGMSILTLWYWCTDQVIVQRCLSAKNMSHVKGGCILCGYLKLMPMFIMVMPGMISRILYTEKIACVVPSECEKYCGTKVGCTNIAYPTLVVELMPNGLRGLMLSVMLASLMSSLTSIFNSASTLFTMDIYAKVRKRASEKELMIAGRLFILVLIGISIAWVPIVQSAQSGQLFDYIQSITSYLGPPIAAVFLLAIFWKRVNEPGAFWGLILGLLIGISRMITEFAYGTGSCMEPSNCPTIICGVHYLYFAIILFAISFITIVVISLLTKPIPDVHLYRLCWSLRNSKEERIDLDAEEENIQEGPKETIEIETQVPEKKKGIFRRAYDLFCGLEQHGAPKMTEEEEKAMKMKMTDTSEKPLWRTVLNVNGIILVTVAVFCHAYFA

For the test, the target named is human SGLT1 (hSGLT1) (human, UniProt P13866). Kind of test: primary screen, percent of control activity; higher = less effect of the substance. Set-up: single well. The note with it: 50 µM. How it is done:
Two days before the assay, CHO‐wild type and CHO‐hSGLT1 cells were seeded in maintenance medium at 25 000 cells/well in clear‐bottom black 96‐well cell culture plates. Before the assay, cells were washed 3 times with 150 μL/well D‐glucose free DMEM with 0.3% (w/v) BSA. Library compounds at 50 μmol/L (singlicate) prepared in D‐glucose free DMEM with 160 μmol/L 1‐NBD‐glucose and 0.3% (w/v) BSA and negative controls (triplicate) were added at 100 μL/well and placed in a humidified incubator at 37°C with 5% CO2 for 90 minutes. Next, cells were washed 3 times with DMEM with 0.3% (w/v) BSA (150 μL/well). Care was taken to remove all medium after the last wash. Finally, 1‐NBD‐glucose was extracted from the cells by adding 10 μL/well isopropanol and orbital shaking for 5 minutes at 600 rpm, followed by incubation in the dark for 30 minutes. Fluorescence was measured on a Tecan Infinite M200 Microplate Reader (Tecan, Männedorf, Switzerland) with excitation at 445 nm and emission at 525 nm. The amount of 1‐NBD‐glucose taken up by the CHO‐wild type or CHO‐hSGLT1 cells in the presence or absence of test compounds was interpolated from 1‐NBD‐glucose calibration standards. The background uptake by CHO‐wild type was subtracted from the uptake by CHO‐hSGLT1. Background corrected uptake with test compound was expressed as a percentage of corrected uptake without test compound.
In the case of `CCCc1nc2c(C)cc(-c3nc4ccccc4n3C)cc2n1Cc1ccc(-c2ccccc2C(=O)O)cc1`, the “NORMALIZED SGLT1 ACTIVITY (%)” value was 171%. `N[C@@H](Cc1ccccc1)C(=O)N[C@@H](Cc1ccc(O)cc1)C(=O)O` (H-Phe-Tyr-OH): the “NORMALIZED SGLT1 ACTIVITY (%)” value was 112%. Next, `CNC(C)[C@@H]1CC[C@@H](N)[C@@H](OC2[C@@H](N)C[C@@H](N)[C@H](OC3OC[C@](C)(O)[C@H](NC)[C@H]3O)[C@H]2O)O1.O=S(=O)(O)O` (stereo partly drawn): 95%. Take `CC1(C)S[C@@H]2[C@H](NC(=O)Cc3ccccc3)C(=O)N2[C@H]1C(=O)[O-].[K+]`: the “NORMALIZED SGLT1 ACTIVITY (%)” value was 115%. For the compound `CC(C)CCCC(C)C1CCC2C3CC(=O)[C@H]4C[C@@H](O)CC[C@]4(C)C3CC[C@]12C` (stereo partly drawn), the “NORMALIZED SGLT1 ACTIVITY (%)” value came out at 107%.

In the case of `CS(=O)(=O)O.OC(CCN1CCCCC1)(c1ccccc1)c1ccccc1`, the “NORMALIZED SGLT1 ACTIVITY (%)” value is 101%.

Consider `O=c1c(O)cccc2cc(O)c(O)c(O)c12`, for which the “NORMALIZED SGLT1 ACTIVITY (%)” value amounted to 137%.

Consider `CCCCCCCCCc1ccc(O)cc1`, for which the “NORMALIZED SGLT1 ACTIVITY (%)” value was 107%.

In the case of `N#Cc1c(Cl)c(Cl)c(Cl)c(C#N)c1Cl`, the “NORMALIZED SGLT1 ACTIVITY (%)” value is 76%. As for `C1CCC(C(CC2CCCCN2)C2CCCCC2)CC1.O=C(O)/C=C\C(=O)O` (stereo not drawn), the “NORMALIZED SGLT1 ACTIVITY (%)” value was 1%. As to `CCCCCCCCCCCCCCCCCC(=O)O.CC[C@H]1OC(=O)[C@H](C)[C@@H](O[C@H]2C[C@@](C)(OC)[C@@H](O)[C@H](C)O2)[C@H](C)[C@@H](O[C@@H]2O[C@H](C)C[C@H](N(C)C)[C@H]2O)[C@](C)(O)C[C@@H](C)C(=O)[C@H](C)[C@@H](O)[C@]1(C)O`, the “NORMALIZED SGLT1 ACTIVITY (%)” value turned out to be 106%. `O=C(O)Cc1nn(Cc2ccc(Br)cc2F)c(=O)c2ccccc12`: the “NORMALIZED SGLT1 ACTIVITY (%)” value was 180%. As to `Cc1c(O)c(C(=O)CC(C)C)c2oc3c(C(=O)CC(C)C)c(O)c(C)c(O)c3c2c1O`, the “NORMALIZED SGLT1 ACTIVITY (%)” value came out at 107%. Take `CC(COc1ccccc1)N(CCCl)Cc1ccccc1.Cl` (stereo not drawn): the “NORMALIZED SGLT1 ACTIVITY (%)” value turned out to be 35%. On to `CCN(CC)C(C)CN1c2ccccc2Sc2ccccc21.Cl` (stereo not drawn), for which the “NORMALIZED SGLT1 ACTIVITY (%)” value was 46%.

In the case of `CC(=O)Oc1ccc(/C=C/c2cc(OC(C)=O)cc(OC(C)=O)c2)cc1`, the “NORMALIZED SGLT1 ACTIVITY (%)” value is on record as 222%.

Take `Cc1nc2ccccn2c(=O)c1CCN1CCC(C(=O)c2ccc(F)cc2)CC1`: the “NORMALIZED SGLT1 ACTIVITY (%)” value was determined as 129%. To `CCCCCCCCCN1C[C@H](O)[C@@H](O)[C@H](O)[C@H]1CO` belongs 83.2%. On to `C[C@H]1CC2C3CCC4=CC(=O)C=C[C@]4(C)[C@@]3(F)[C@@H](O)C[C@]2(C)[C@@]1(O)C(=O)CO` (stereo partly drawn), for which the “NORMALIZED SGLT1 ACTIVITY (%)” value is on record as 241%. To `CC1(C)C(=O)C=C[C@@]2(C)C1C[C@@H](O)[C@]1(C)C2CC[C@@]2(C)[C@H](c3ccoc3)OC(=O)[C@H]3O[C@]321` (stereo partly drawn) belongs 103%; to `O=C1c2ccccc2C(=O)C1c1ccccc1`, 111%; to `Cc1cc(O)c2c(c1O)C(=O)c1c(O)cc(C)c(O)c1C2=O`, 127%. Next, `CC(CCc1ccccc1)NCC(O)c1ccc(O)c(C(N)=O)c1.Cl` (stereo not drawn): 76%. Next, `CC(C)COCC(CN(Cc1ccccc1)c1ccccc1)N1CCCC1.Cl` (stereo not drawn): 48%.

The values are drawn from PMC6664820, “Novel natural and synthetic inhibitors of solute carriers SGLT1 and SGLT2” (Pharmacology Research & Perspectives, 2019).
